# Source: PubChem BioAssay (several laboratories)
# Hits are enriched below; roughly 1.4% of the tested compounds scored in any of these assays.
# MCL1 BIM primary: inhibitors of human MCL1 binding to BIM-BH3 peptide. Q07820. GST-MCL1 / FITC-Bim-BH3 fluorescence polarization. inhibition, % at 10.9 µM. actives 0.68% (n = 320,000). AID 2057;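 active = inhibition above the mean inhibition of all tested compounds plus 3 SD, set per campaign, cut at about 40% in these data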;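 note: higher means more loss of mP so more displacement of Bim peptide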
# E coli Lon inh: inhibits E. coli Lon protease; inhibition, % at 7.94 µM; actives 0.42% (n = 360,000); purified E. coli Lon protease, fluorescence polarization; P0A9M0; in the data active = inhibition above about 13%, passing the limit was not always enough
# MEX-5 binding: C. elegans MEX-5 TCR-2 RNA binding activity; Q9XUB2; MEX-5/FITC-TCR2 RNA binding, fluorescence polarization; active compounds read low; activity score (negative = inhibition of binding), % at 10 µM; actives 0.38% (n = 300,000); AID 1832;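 active = inhibition past about -25% in most replicates, and total fluorescence under double the plate's negative control median, limit read from the data; inconclusive = replicates evenly split on the limit, or fluorescence at least double controls; inactive = too little inhibition in most replicates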
# GLD-1 RNA inh: GLD-1-TGE RNA interaction inhibition (C. elegans) | actives 0.44% (n = 320,000) | Q17339 | inhibition, % at 5.96 µM | purified GLD-1 + fluorescein TGE RNA, fluorescence polarization;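 active = percent inhibition above a per-plate cutoff, the plate mean of test compounds plus 3 SD, cut at about 30% in these data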
# Bcl-xL primary: blocks human Bcl-xL binding to Bim BH3 peptide. inhibition, % at 10.9 µM. actives 0.7% (n = 320,000). AID 2129. Q07817. GST-Bcl-xL / FITC-Bim BH3 peptide fluorescence polarization;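 active = inhibition above the mean of all tested compounds plus 3 SD, cutoff set per campaign, cut at about 30% in these data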;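 note: inhibitors lower millipolarization by displacing the labeled peptide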
# Bcl-xL conf: counter-screen for MCL1 inhibitors: confirmation of human Bcl-xL inhibitors | AID 2166 | shares compounds with MCL1 BIM primary | inhibition, % at 10.9 µM | GST-Bcl-xL / FITC-Bim BH3 peptide FP binding | actives 54% (n = 1,700);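 active = inhibition above a cutoff equal to the mean inhibition of all tested compounds plus 3 SD, cut at about 30% in these data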
# MCL1 BIM confirm: MCL1-BIM-BH3 interaction inhibition, confirmation; shares compounds with MCL1 BIM primary; GST-MCL1 / FITC-Bim-BH3 fluorescence polarization; inhibition, % at 10.9 µM; actives 61% (n = 1,700); AID 2168;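 active = inhibition above the average of all tested compounds plus 3 SD, cut at about 40% in these data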
# GLD1 RNA confirm: confirmation of C. elegans GLD-1 TGE RNA binding inhibitors. shares compounds with GLD-1 RNA inh. GLD-1/FL-TGE RNA fluorescence polarization, biochemical. inhibition, % at 5.96 µM. actives 10% (n = 550). AID 2459;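 active = average inhibition across triplicates above the hit cutoff set in the primary screen, cut at about 32% in these data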
# E coli Lon conf: confirmation of E. coli Lon protease inhibitors; shares compounds with E coli Lon inh; purified E. coli Lon, fluorescence polarization; inhibition, % at 7.94 µM; actives 31% (n = 1,400); in the data active = inhibition above about 16%
# Numbers stand for hits; 0 = inactive; ? = inconclusive; - = not tested or not shown; + = active, no number.
SMILES,MCL1 BIM primary,E coli Lon inh,MEX-5 binding,GLD-1 RNA inh,Bcl-xL primary,Bcl-xL conf,MCL1 BIM confirm,GLD1 RNA confirm,others
CC(=O)Nc1ccc(S(=O)(=O)Nc2nc3ccccc3nc2Sc2nncn2C)cc1,77.8,19.3,0,37.1,78.1,40.6,47.3,-,E coli Lon conf=0
COc1ccc2[nH]c(C)c(CCN(Cc3cccs3)C(=S)Nc3ccccc3)c2c1,87.8,68.0,0,46.4,79.4,38.1,59.2,0,E coli Lon conf=22.1
O=[n+]1c2c(n([O-])c3cc(F)c(N4CCCC4)cc31)CCC2,+,151,?,161,191,186,+,-,E coli Lon conf=190
O=C(c1ccco1)N1CCN(Cc2csc(-c3ccccc3Cl)n2)CC1,0,0,0,0,0,-,-,-,
CCOC(=O)C1Nc2c(F)cc(C)cc2C2C=CCC12 (configuration not stated),0,-,0,0,0,-,-,-,
CCN(CC)C(=O)CSc1nnc2nnc3cc(OC)ccc3n12,148.3,132.2,-77.0,120.0,137.6,124.4,158.9,-,E coli Lon conf=118.0
O=C1c2cccc3c(O)ccc(c23)C(=O)N1Cc1ccccc1,+,+,?,+,+,+,+,-,E coli Lon conf=+
CC(C)C[C@H](NC(=O)c1nc[nH]c1C(=O)N1CCNCC1)C(=O)OCc1ccccc1,0,0,0,0,0,-,-,-,
O=C1C=C(Nc2cccc3cccnc23)c2ccccc2C1=O,59,0,-31,34,55,45,46,0,
CC(C)Sc1nc2ccccc2c(=O)[nH]1,0,0,0,0,0,-,-,-,
O=C1C=C(NNC(=O)c2ccncc2)CC(c2ccccc2)C1 (configuration not stated),71.6,68.5,0,126.3,75.3,0,0,-,E coli Lon conf=0
Cc1ccc(-n2c(C)nc3c(cnn3-c3ccc(C)c(C)c3)c2=O)cc1C,79,0,0,75,76,0,0,0,
O=[N+]([O-])c1ccc(/C=N/Nc2ncccc2[N+](=O)[O-])s1,0,0,0,0,0,-,-,-,
CCOC(=O)Cn1cnc2sc(C(=O)OC)c(C)c2c1=O,0,0,0,0,0,-,-,-,
O=Cc1c(N2CCN(CCO)CC2)nc2ccccn2c1=O,68.9,40.6,0,41.4,60.2,54.5,76.6,0,E coli Lon conf=0
COc1ccccc1CC(=O)NCc1csc(-c2cccs2)n1,0,0,0,0,0,-,-,-,
COc1ccccc1NC(=O)c1ccc(-c2nn(C)c(=O)c3ccccc23)cc1,0,0,0,0,0,-,-,-,
N#CCCN(CCC#N)C(=O)C1c2ccccc2Oc2ccccc21,+,+,?,+,+,0,0,-,E coli Lon conf=0
CCOC(=O)C1=C(COC(=O)c2c(OC)cccc2OC)NC(=O)NC1C (configuration not stated),0,0,0,0,0,-,-,-,
Oc1ccc(/C=N/Nc2ccnc3cc(Cl)ccc23)cc1O,0,0,0,0,0,-,-,-,
CCOC(=O)[C@]12CCC=C1N(Cc1ccc(Cl)cc1Cl)C(=O)[C@H](CC(=O)N1CCCCC1)C2,-,0,-,-,-,-,-,-,
CC(C)OC(=O)CC1C(=O)NCCN1C(=O)COc1ccc(C(C)(C)C)cc1 (configuration not stated),0,0,0,0,0,-,-,-,
O=C(C[n+]1ccc(-c2nnc3n2CCC3)cc1)c1ccc(Cl)cc1,0,0,0,0,0,-,-,-,
C=CCN1C=C2C(=O)C(C)(OC(=O)c3ccc(OC)cc3)C(=O)C(c3ccco3)=C2C=C1CCCC (configuration not stated),71.3,41.5,0,53.8,67.2,41.3,61.8,-,E coli Lon conf=0
Cn1c(C(=O)NN)cc2cc(OCc3ccccc3)ccc21,0,0,0,0,0,-,-,-,
SMILES,MCL1 BIM primary,E coli Lon inh,MEX-5 binding,GLD-1 RNA inh,Bcl-xL primary,Bcl-xL conf,MCL1 BIM confirm,GLD1 RNA confirm,others
CN(Cc1ccon1)C(=O)C1CCC(=O)N(Cc2ccc(Cl)cc2)C1 (configuration not stated),0,0,0,0,0,-,-,-,
Cc1cccc(-n2c(SCc3cc(=O)n4ccsc4n3)nc3ccccc32)c1,67,0,0,43,73,63,89,0,
CN(C)CCN(C)Cc1c2ccccc2c(CN(C)CCN(C)C)c2ccccc12,189.5,124.9,-64.1,123.4,172.2,77.0,101.6,-,E coli Lon conf=47.1
O=CNC1c2ccccc2CCc2ccccc21,-,0,-,-,-,-,-,-,
C[C@H]1C=C(C(=O)NCc2nc3ccccc3[nH]2)O[C@@H](OCCCCO)C1,0,0,0,0,0,-,-,-,
O=c1[nH]nc(CNc2ccc(O)cc2)c2ccccc12,76.3,51.4,-52.4,89.0,79.2,51.5,41.2,-,E coli Lon conf=0
CSc1ccc(CN(C)CC(=O)NC(=O)NCCC2=CCCCC2)cc1,0,0,-,0,0,-,-,-,
CCOC(=O)C1CCN(c2nc3cc(OC)ccc3cc2C#N)CC1,0,0,0,0,0,-,-,-,
CC(C)=CCCC(C)CN1CCC(n2nccc2NC(=O)C2CCCC2)CC1 (configuration not stated),0,0,0,0,0,-,-,-,
O=C(CN1CCSC1=O)N1CCN(S(=O)(=O)c2ccc(Cl)cc2)CC1,0,0,-,0,0,-,-,-,
CC1(C)c2ccccc2N2CC(=O)N(CC(N)=O)C21C (configuration not stated),105.8,125.3,0,84.8,96.7,75.0,102.6,-,E coli Lon conf=89.5
COC(=O)c1ccc2c(c1)SC1=C(CCCC1=O)N2,177,35,0,96,148,118,161,48,E coli Lon conf=100
NS(=O)(=O)c1ccc(N/N=C/c2ccc(O)cc2O)c([N+](=O)[O-])c1,0,0,0,0,0,-,-,-,
CCNc1cc(O)ccc1C,164.4,117.4,-,137.2,137.8,73.2,85.2,-,E coli Lon conf=89.2
CCOC(=O)CNc1ccc2c(c1)OCO2,176.0,64.9,0,83.6,154.3,0,0,-,E coli Lon conf=0
Cc1cc(C(=O)NNC(=O)c2cccc([N+](=O)[O-])c2)n[nH]1,0,0,-,0,0,-,-,-,
O=C1CCCC2=C1Sc1ccc(Cl)cc1N2,77,0,?,50,69,64,74,0,
CCN1C(=O)c2cccc3c(N)ccc(c23)C1=O,+,+,?,+,+,+,+,-,E coli Lon conf=+
CNC(=O)COC(=O)c1cc(-c2ccco2)nc2ccccc12,121,0,0,57,96,38,76,0,
CCCOc1ccc(C2C3=C(CCCC3=O)N(CC(=O)O)C3=C2C(=O)CCC3)cc1OCC,101,0,0,33,81,0,0,0,
CC1(C)CC(=O)C2=C(C1)Nc1ccccc1S2,59,0,?,49,56,56,62,0,
Cc1nc2ccccc2n2c(O)c(CC(=O)O)cc12,+,147.6,?,136.6,+,189.5,+,-,E coli Lon conf=119.3
CN1CCN(C(=O)c2ccc(-n3cccn3)nc2)CC1,0,0,0,0,0,-,-,-,
